In PubChem BioAssay:
Values joined by “and” are separate entries in the source; they are usually repeats but may differ in a detail not shown here. Equal entries are not always repeated. Active and inactive are the calls of the source.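 How the source made its calls, unless noted: active means thallium flux through the channel raised or lowered by more than 3 SD from vehicle-only wells, actives on both sides; inactive means the rest.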

Legend:
[1] = liver-stage malaria parasite growth inhibition, primary screen, cell-based, HepG2, luciferase luminescence, HepG2 viability (AID 624349; in the data active means parasite load remaining mostly below about 12%, no sharp cut-off; inactive means mostly above about 10%;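 further: 100% = mean of DMSO negative control wells on the same plate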); conditions: P. berghei liver stage in HepG2, luciferase luminescence, concentration not given here; parasite load remaining: stronger effect = lower value; viability: measured here: HepG2 viability without parasites
[2] = Cy5 fluorescence interference with SSB-bound oligo, artefact control for HCV NS3 helicase inhibitor project, biochemical, NIH Clinical Collection, E. coli SSB (AID 743268; call rule not given here)
[3] = tested on: Hepatitis C virus NS3 helicase; assay: HCV NS3 helicase inhibitors, primary screen, biochemical, fluorescence polarization, NIH Clinical Collection (AID 743270; call rule not given here); conditions: NS3 helicase binding to Cy5-dT15 DNA, stronger effect = higher value, concentration not given here
[4] = target: Single-stranded DNA-binding protein (Escherichia coli (strain K12)) (UniProt P0AGE0); assay: E. coli SSB displacement from DNA, counter-screen for HCV NS3 helicase inhibitor project, biochemical, fluorescence polarization, NIH Clinical Collection (AID 743271; in the data active means inhibition above about 28%); conditions: stronger effect = higher value, concentration not given here
[5] = fluorescence interference in NS3h assay format, artefact control for HCV NS3 helicase inhibitor project, biochemical, NIH Clinical Collection (AID 743272; call rule not given here;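 further: HCV NS3 helicase with a Cy5 labelled single stranded DNA probe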); conditions: fluorescence interference counterscreen, stronger effect = lower value
[6] = tested on: Neuropilin-2 / VEGF-C interaction (human); assay: inhibitors of NRP2–VEGF-C binding, biochemical, microplate binding format, z-score (AID 743281; call rule not given here); conditions: microplate NRP2/VEGF-C binding assay; stronger effect = lower value
[7] = modulation of C. elegans fzo-1 (AID 1259413; call rule not given here;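 further: fzo-1 mutant C. elegans worms in liquid wells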); conditions: C. elegans fzo-1 modulator screen, mean read-out; stronger effect = higher value
F380Y = assay: modulators of BK channel variants, profiling panel, selectivity assay, cell-based, U2OS BacMam, thallium flux, beta subunits (AID 1259406); conditions: at 30 µM;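 further: initial slope of Thallos dye fluorescence rise after thallium is added; log ratio against the mean of 0.3% DMSO vehicle wells on the same plate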
F380Y/beta2Delta = assay: as above; conditions: at 30 µM
[8] = target: Calcium-activated potassium channel subunit alpha-1 (Homo sapiens) + Leucine-rich repeat-containing protein 26 (Homo sapiens) (UniProt Q12791+Q2I0M4); assay: as above; conditions: F380Y/Slo1WT/gamma1, at 30 µM
R275C = assay: as above; conditions: at 30 µM
R275C/beta1 = assay: as above; conditions: at 30 µM
R275C/beta2Delta = assay: as above; conditions: at 30 µM
[9] = sensitizers of A549 cells to miR-34 induction, primary screen, imaging, A549 dox-inducible miR-34, nuclei and caspase counts (AID 1347080;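 active means compounds whose cell count with miR-34 switched on is under 0.7 times the count with it off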); conditions: A549 miR-34 inducible, Hoechst nuclei count, 48 h
F380Y/beta1 = assay: modulators of BK channel variants, profiling panel, selectivity assay, cell-based, U2OS BacMam, thallium flux, beta subunits (AID 1259406); conditions: at 30 µM;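 further: initial slope of Thallos dye fluorescence rise after thallium is added; log ratio against the mean of 0.3% DMSO vehicle wells on the same plate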
F380Y/beta4 = assay: as above; conditions: at 30 µM
R275C/beta4 = assay: as above; conditions: at 30 µM
R275C/Slo1WT/beta2 = assay: as above; conditions: at 30 µM
[10] = measured here: relative caspase fold change +Dox/-Dox
[11] = measured here: total cells with miR-34 induction, stronger effect = lower value
[12] = measured here: total cells without miR-34 induction

Chain of Calcium-activated potassium channel subunit alpha-1 (Homo sapiens) + Leucine-rich repeat-containing protein 26 (Homo sapiens) (Q2I0M4 whole entry, looked up, one chain of several): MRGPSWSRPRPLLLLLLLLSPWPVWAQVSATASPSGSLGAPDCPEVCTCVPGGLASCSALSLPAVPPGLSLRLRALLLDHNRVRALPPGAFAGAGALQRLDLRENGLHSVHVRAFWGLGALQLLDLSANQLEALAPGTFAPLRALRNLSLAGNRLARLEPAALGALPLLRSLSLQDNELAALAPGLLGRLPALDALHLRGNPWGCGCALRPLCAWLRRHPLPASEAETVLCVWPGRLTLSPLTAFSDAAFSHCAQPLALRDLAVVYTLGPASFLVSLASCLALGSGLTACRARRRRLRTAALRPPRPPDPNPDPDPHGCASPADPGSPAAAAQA

CN1CC[C@@]23CCCC[C@@H]2[C@@H]1Cc1ccc(O)cc13
68.2%: viability [1]
inactive: parasite load remaining [1] 97.8% | fluorescence ratio [2] 0.99 | inhibition [3] -1.98% | inhibition [4] -3.18% | fluorescence ratio [5] 0.91 | z-score [6] -0.569 | mean signal [7] 229 | log fold change Tl+ flux (F380Y) 0.0229 | log fold change Tl+ flux (F380Y/beta2Delta) 0.00585 | log fold change Tl+ flux [8] 0.0222 | log fold change Tl+ flux (R275C) 0.00894 | log fold change Tl+ flux (R275C/beta1) 0.0266 | log fold change Tl+ flux (R275C/beta2Delta) 0.00635

c1cncc(C2CCCN2)c1 (centres undefined)
74.2%: viability [1]
9590: cell count [9, 11]
inactive: parasite load remaining [1] 96.8% | fluorescence ratio [2] 1.01 | inhibition [3] -1.98% | inhibition [4] -1.64% | fluorescence ratio [5] 0.95 | z-score [6] -0.685 | mean signal [7] 296 | fold change ([9]; stronger effect = lower value) 0.916
10500: cell count [9, 12]
2.18: fold change [9, 10]

CN1C(=O)CN=C(c2ccccc2)c2cc(Cl)ccc21
9590: cell count [9, 12]
inactive: parasite load remaining [1] 122% | fluorescence ratio [2] 1.03 | inhibition [3] -1.98% | inhibition [4] 0.67% | fluorescence ratio [5] 1.02 | z-score [6] -0.636 | mean signal [7] 240 | fold change ([9]; stronger effect = lower value) 0.967 | log fold change Tl+ flux (F380Y) 0.00227 | log fold change Tl+ flux (F380Y/beta1) -0.0264 | log fold change Tl+ flux (F380Y/beta2Delta) 0.0204 | log fold change Tl+ flux (F380Y/beta4) 0.0209 | log fold change Tl+ flux [8] -0.0437 | log fold change Tl+ flux (R275C) -0.0487 | log fold change Tl+ flux (R275C/beta1) -0.07 | log fold change Tl+ flux (R275C/beta2Delta) -0.0058 | log fold change Tl+ flux (R275C/beta4) 0.0195 | log fold change Tl+ flux (R275C/Slo1WT/beta2) 0.0176
1.74: fold change [9, 10]
9270: cell count [9, 11]
81.8%: viability [1]

Clc1ccc(CON=C(Cn2ccnc2)c2ccc(Cl)cc2Cl)c(Cl)c1
3280: cell count [9, 11]
2560: cell count [9, 12]
0.637: fold change [9, 10]
active: log fold change Tl+ flux (R275C/beta1) 0.329
inactive: parasite load remaining [1] 2.5% | fluorescence ratio [2] 0.95 | inhibition [3] 13.1% | inhibition [4] 7.6% | fluorescence ratio [5] 1 | fold change ([9]; stronger effect = lower value) 1.28 | log fold change Tl+ flux (F380Y) -0.0332 | log fold change Tl+ flux (F380Y/beta1) -0.00723 | log fold change Tl+ flux (F380Y/beta2Delta) -0.00783 | log fold change Tl+ flux (F380Y/beta4) -0.00465 | log fold change Tl+ flux (R275C) -0.0645 | log fold change Tl+ flux (R275C/beta2Delta) -0.0303 | log fold change Tl+ flux (R275C/beta4) 0.02 | log fold change Tl+ flux (R275C/Slo1WT/beta2) 0.0197
54.6%: viability [1]

CCCCCCCCCOc1ccc2[nH]cc(CCN)c2c1
3.42%: viability [1]
4000: cell count [9, 11]
inactive: parasite load remaining [1] 0.13% | fluorescence ratio [2] 0.97 | inhibition [3] -8.08% | z-score [6] -2.82 | mean signal [7] 264
6020: cell count [9, 12]
1.96: fold change [9, 10]
active: inhibition [4] 67.3% | fluorescence ratio [5] 0.61 | fold change ([9]; stronger effect = lower value) 0.664

COc1ccc(CCN)cc1OC
0.533: fold change [9, 10]
72%: viability [1]
inactive: parasite load remaining [1] 69.1% | fluorescence ratio [2] 0.93 | inhibition [3] -0.22% | inhibition [4] 5.91% | fluorescence ratio [5] 0.92 | z-score [6] -0.441 | mean signal [7] 274 | fold change ([9]; stronger effect = lower value) 1.12 | log fold change Tl+ flux (F380Y) -0.0565 | log fold change Tl+ flux (F380Y/beta1) 0.00413 | log fold change Tl+ flux (F380Y/beta2Delta) -0.0175 | log fold change Tl+ flux (F380Y/beta4) -0.0433 | log fold change Tl+ flux [8] -0.00222 | log fold change Tl+ flux (R275C) -0.00436 | log fold change Tl+ flux (R275C/beta1) -0.0128 | log fold change Tl+ flux (R275C/beta2Delta) -0.00532 | log fold change Tl+ flux (R275C/beta4) -0.0169 | log fold change Tl+ flux (R275C/Slo1WT/beta2) -0.0122
7830: cell count [9, 12]
8740: cell count [9, 11]

C[N+]1(C)CCN(c2ccccc2)CC1
87.7%: viability [1]
9770 and 9860: cell count [9, 11]
inactive: parasite load remaining [1] 117% | fluorescence ratio [2] 1.03 | inhibition [3] 6.73% | inhibition [4] 2.21% | fluorescence ratio [5] 1.01 | z-score [6] -0.409 | mean signal [7] 284 | fold change ([9]; stronger effect = lower value) 1.02 and 0.991 | log fold change Tl+ flux (F380Y) -0.0112 | log fold change Tl+ flux (F380Y/beta1) -0.0597 | log fold change Tl+ flux (F380Y/beta2Delta) -0.0318 | log fold change Tl+ flux (F380Y/beta4) 0.0424 | log fold change Tl+ flux [8] -0.0251 | log fold change Tl+ flux (R275C) -0.0752 | log fold change Tl+ flux (R275C/beta1) 0.0101 | log fold change Tl+ flux (R275C/beta2Delta) 0.00724 | log fold change Tl+ flux (R275C/beta4) -0.0438 | log fold change Tl+ flux (R275C/Slo1WT/beta2) -0.0166
1.06 and 1.59: fold change [9, 10]
9580 and 9940: cell count [9, 12]

CC[C@@H]1C=CC=CC[C@H](C)[C@@H](O)[C@@H](C)C(=O)[C@H](C)[C@@H](O)[C@H](C)C(=O)[C@H](C)[C@@H](O)[C@H](C)C=CC(=O)O[C@H]2[C@@H](C)[C@@H](CC1)O[C@@]1(CC[C@@H](C)[C@@H](C[C@H](C)O)O1)[C@@H]2C
inactive: fluorescence ratio [2] 1.01 | inhibition [3] 4.36% | inhibition [4] 7.6% | fluorescence ratio [5] 0.98 | log fold change Tl+ flux (R275C/beta1) 0.0227 | log fold change Tl+ flux (R275C/beta2Delta) -0.0422 | log fold change Tl+ flux (R275C/beta4) -0.0178 | log fold change Tl+ flux (R275C/Slo1WT/beta2) -0.0132
active: parasite load remaining [1] 1.55% | log fold change Tl+ flux (F380Y) -0.509 | log fold change Tl+ flux (F380Y/beta1) -0.604 | log fold change Tl+ flux (F380Y/beta2Delta) -0.884 | log fold change Tl+ flux (F380Y/beta4) -0.693 | log fold change Tl+ flux [8] -0.117 | log fold change Tl+ flux (R275C) -0.133
67.4%: viability [1]
